Data on 40 compounds can be found in PubChem BioAssay (EPA / NIEHS).

Structures are written as SMILES. Results filed as inconclusive are left out. Activity calls are given as the source filed them. Rule for the calls: active = hit-call score of the fitted dose curve at least 0.9, where 1 is the maximum; inconclusive = response in the unintended direction; inactive = score below 0.9.

Read-out in this test: xenobiotic metabolism (CYP1A1), CYP1A1 (gene 1543)
Nature of the test: CLD_CYP1A1_24hr: CellzDirect (CLD) Gene Expression Assay for xenobiotic metabolism (CYP1A1) at 24 hours (AID 2283673). The method, then: CLD_24hr is a cell-based, multiplexed-readout assay that uses hepatocyte, a human liver primary cell, with measurements taken at 24 hours after chemical dosing in a 96-well plate.CLD_CYP1A1_24hr is one of 16 assay component(s) measured or calculated from the CLD_24hr assay. It is designed to make measurements of mRNA induction, a form of inducible reporter, as detected with chemiluminescence signals by Quantitative Nuclease Protection Assay (qNPA) technology.Data from the assay component CLD_CYP1A1_24hr was analyzed at the endpoint, CLD_CYP1A1_24hr, in the positive analysis fitting direction relative to DMSO as the negative control and baseline of activity. Using a type of inducible reporter, gain-of-signal activity can be used to understand changes in the reporter gene as they relate to the gene CYP1A1. Furthermore, this assay endpoint can be referred to as a primary readout. To generalize the intended target to other relatable targets, this assay endpoint is annotated to the cyp intended target family, where subfamily is xenobiotic metabolism.
Human hepatocyte cultures were treated daily for two consecutive days with fresh dosing solutions containing appropriate concentrations of the 320 ToxCast chemicals (chemical identities were blinded to CellzDirect and other ToxCast collaborators), vehicle control (0.2% DMSO), and positive control inducers as summarized in Table 1. Due to the large number of treatment groups and chemicals examined, the ToxCast chemicals were divided into two groups (spanning two independent cultures of hepatocytes from separate donor preparations (Hu778: ToxCast plates 1 and 2; Hu776: ToxCast plates 3 and 4). Each preparation of human hepatocyte cultures was treated with respective vehicle control, medium only control, set of six positive controls/reference chemicals for the five hepatic receptor pathways, and a subset of eight of the ToxCast chemicals (indoxacarb, pyrithiobac-sodium, norflurazon, cyhalofop-butyl, methomyl, thiram, acetochlor, and propiconazole). These replicate data, coupled with internal replicates designed within the blinded ToxCast chemical library, provided additional data to evaluate interindividual differences between hepatocyte preparations and their potential impact on chemical profiles.Cell morphology and integrity were evaluated using phase-contrast microscopy as an indicator of hepatocyte cell health (Tyson & Green, 1987). Cultures for each treatment group (i.e., media, vehicle [0.2% DMSO], positive control inducers [multiple concentrations], and the ToxCast chemicals [multiple concentrations]) were observed and cell morphology was assessed relative to vehicle control cultures at each harvest time point (0, 6, 24, or 48 h). […] Images were evaluated at the conclusion of the study to assess changes in cell integrity and account for the effects of chemical exposure on uncharacteristic changes in concentration-dependent gene expression profiles. The results from these determinations of apparent cytotoxicity were annotated (yes/no) alongside the corresponding qNPA data for reference.At the conclusion of each treatment period, hepatocyte cultures (96-well) were washed with 1 volume of HBSS, lysed by addition of 25 ul ArrayPlate lysis buffer (HTG, Tucson, AZ), and 70 ul/well of Denaturation Oil, denatured by incubation at 95C for 10 min, and frozen at approximately -70C until analysis by nuclease protection assay (qNPA) (Roberts et al., 2007). For qNPA analysis, cell lysates were thawed at 50C for approximately 30 min, qNPA probes were added, and samples were incubated at 95C for 10 min to begin the detection process by denaturing the target RNA, dissociating the duplexes and secondary structure hybridization. At the conclusion of the hybridization period, S1 nuclease reagent was added to each sample to digest all nonprotected nucleotides at 50C for 60-90 min. […]
In the case of `CN1CSC(=S)N(C)C1`, the AC50 is 3.9 µM (active).

Regarding `CC1(C)C(C=C(Cl)Cl)C1C(=O)OC(C#N)c1ccc(F)c(Oc2ccccc2)c1` (stereo not given), the result was inactive.

`CCC(C)Nc1c([N+](=O)[O-])cc(C(C)(C)C)cc1[N+](=O)[O-]` (stereo not given): the call was inactive.

As for `O=C1c2ccccc2C(=O)N1SC(Cl)(Cl)Cl`, the compound was called inactive.

As for `Oc1cc(Cl)ccc1Oc1ccc(Cl)cc1Cl`, the compound was classed as inactive.

Regarding `COP(=S)(OC)Oc1ccc([N+](=O)[O-])cc1`, the AC50 is 4.2 µM (active).

Take `O=C(O)C(F)(F)C(F)(F)C(F)(F)C(F)(F)C(F)(F)C(F)(F)C(F)(F)F`: the outcome was inactive.

Take `O=C(Nc1ccccc1)Nc1cnns1`: the AC50 is 2 µM (active).

For `CC(C)(C)C(O)/C(=C\c1ccc(Cl)cc1Cl)n1cncn1` (stereo not given), the AC50 is 6.46 µM (active).

In the case of `CCOc1nc(NC)nc(NC(=O)NS(=O)(=O)c2ccccc2C(=O)OC)n1`, the AC50 is 7.53 µM (active).

For the compound `CCC(C)(C)C(=O)OC1=C(c2ccc(Cl)cc2Cl)C(=O)OC12CCCCC2`, the result was inactive.

As to `CCOCN(C(=O)CCl)c1c(C)cccc1CC`, the AC50 is 1.99 µM (active).

Take `COC(=O)c1ccccc1S(=O)(=O)NC(=O)Nc1nc(C)nc(OC)n1`: the compound was classed as inactive.

Turning to `O=[N+]([O-])/N=C1\NCCN1Cc1ccc(Cl)nc1`, the call was inactive.

Turning to `CCOC1Oc2ccc(OS(C)(=O)=O)cc2C1(C)C` (stereo not given), the compound was classed as inactive.

In the case of `COC(=O)c1ccccc1S(=O)(=O)NC(=O)N(C)c1nc(C)nc(OC)n1`, the outcome was inactive.

For `OCCOc1ccccc1`, the result was inactive.

`O=S(=O)(O)C(F)(F)C(F)(F)C(F)(F)C(F)(F)C(F)(F)C(F)(F)C(F)(F)C(F)(F)F`: the compound was called inactive.

For the compound `O=C(O)COc1ccc(Cl)cc1Cl`, the compound was called inactive.

Turning to `COP(=S)(OC)Oc1ccc(SC)c(C)c1`, the AC50 is 20 µM (active).

Consider `CNC(=O)/C=C(\C)OP(=O)(OC)OC`, for which the outcome was inactive.

In the case of `O=[N+]([O-])c1c(Cl)c(Cl)c(Cl)c(Cl)c1Cl`, the AC50 is 20 µM (active).

Regarding `CNC(=O)CSP(=S)(OC)OC`, the compound was classed as inactive.

For the compound `O=C(NC(=O)c1c(F)cccc1F)Nc1ccc(OC(F)(F)C(F)OC(F)(F)F)c(Cl)c1` (stereo not given), the compound was classed as inactive.

In the case of `COc1cc(OC)nc(NC(=O)NS(=O)(=O)c2cc(NC=O)ccc2C(=O)N(C)C)n1`, the result was inactive.

`CCc1ccc(C(=O)NN(C(=O)c2cc(C)cc(C)c2)C(C)(C)C)cc1`: the AC50 was 9.97 µM (active).

For the compound `CCN(CC)C(=O)SCc1ccc(Cl)cc1`, the result was inactive.

`Cc1cc(C)nc(NC(=O)NS(=O)(=O)c2ccccc2C(=O)OC2COC2)n1`: the AC50 is 5.65 µM (active).

As to `CC1(c2ccc(Oc3ccccc3)cc2)OC(=O)N(Nc2ccccc2)C1=O` (stereo not given), the AC50 was 3.89 µM (active).

`CC(C)(C)C(O)C(Oc1ccc(Cl)cc1)n1cncn1` (stereo not given): the AC50 was 2.22 µM (active).

`COc1nn(CSP(=S)(OC)OC)c(=O)s1`: the AC50 is 4.39 µM (active).

As for `CCCN(CCC)c1c([N+](=O)[O-])cc(C(F)(F)F)cc1[N+](=O)[O-]`, the AC50 was 8.5 µM (active).

As for `CNC(=O)Oc1ccccc1OC(C)C`, the compound was called inactive.

Regarding `CCC(C)(NC(=O)c1cc(Cl)c(C)c(Cl)c1)C(=O)CCl` (stereo not given), the compound was called inactive.

As to `CCS(=O)(=O)c1cccnc1S(=O)(=O)NC(=O)Nc1nc(OC)cc(OC)n1`, the AC50 was 1.9 µM (active).

On to `CC[C@H](C)[C@H]1O[C@]2(C=C[C@@H]1C)C[C@@H]1C[C@@H](C/C=C(\C)[C@@H](O[C@H]3C[C@H](OC)[C@@H](O[C@H]4C[C@H](OC)[C@@H](O)[C@H](C)O4)[C@H](C)O3)[C@@H](C)/C=C/C=C3\CO[C@@H]4[C@H](O)C(C)=C[C@@H](C(=O)O1)[C@]34O)O2` (tested in a mixture with another compound), for which the AC50 was 35.2 µM (active).

On to `CC(C)N(C(=O)COc1nnc(C(F)(F)F)s1)c1ccc(F)cc1`, for which the result was inactive.

On to `C[C@H]1[C@H](c2ccc(Cl)cc2)SC(=O)N1C(=O)NC1CCCCC1`, for which the AC50 is 3.97 µM (active).

`Cc1[nH]c(=O)n(C(C)(C)C)c(=O)c1Cl`: the concentration at half-maximal activity (AC50) was 7.51 µM (active).

With `COC(=O)c1ccccc1CS(=O)(=O)NC(=O)Nc1nc(OC)cc(OC)n1`, the AC50 was 32.4 µM (active).

For orientation: AC50 means the concentration giving half of the maximal activity seen.
